Results on 7 compounds are retold here after PubChem BioAssay (NCI).

Among the test systems are SK-MEL-2 melanoma; EKVX NSCLC; SN12C renal; UO-31 renal; TK-10 renal; ACHN renal; CAKI-1 renal; A498 renal; CCRF-CEM leukemia; MOLT-4 leukemia; SR leukemia; RPMI-8226 leukemia; OVCAR-8 ovarian; OVCAR-5 ovarian; OVCAR-4 ovarian; SK-OV-3 ovarian; IGROV1 ovarian; OVCAR-3 ovarian; HS 578T breast; NCI/ADR-RES ovarian.
Holding throughout (assay): NCI-60 one-dose screen, 48 h (100 = growth as untreated, 0 = no growth, -100 = all killed)
Common to all, as to conditions: 10 µM unless noted

Molecules are shown by their SMILES. About 83,000 compounds went through this panel and 20% of them were active in at least one assay; those are over-represented in the sample as a whole.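 Compound tested at a single concentration for 48 hours in 96-well plates; a percent growth value below 10 was scored as active.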 A number with no mark means an inactive call. The source made the active and inactive calls.

Regarding `CC(=O)[C@H]1CC[C@]2(C)[C@@H]1CC[C@@H]1[C@@]3(C)C/C(=C/c4cccnc4)C(=O)C(C)(C)[C@@H]3CC[C@]12C`, the growth in the assay with SK-MEL-2 melanoma was 85.3%; in the assay on EKVX NSCLC it was 85.1%; in the assay on SN12C renal it was 75.6%; with UO-31 renal it was 78.2%; with TK-10 renal, 162%; in the assay on ACHN renal it was 87.3%. For the same compound, the growth in the assay on CAKI-1 renal was 72.5%; in the assay with A498 renal, 100%; with CCRF-CEM leukemia it was 31.7%; with MOLT-4 leukemia, 20.3%; in the assay on SR leukemia, 40.9%; in the assay on RPMI-8226 leukemia it was 8.88% (active). In addition, the growth with OVCAR-8 ovarian was 27.1%; in the assay with OVCAR-5 ovarian it was 132%; in the assay on OVCAR-4 ovarian, 43.6%; in the assay with SK-OV-3 ovarian, 87.2%; in the assay with IGROV1 ovarian, 93.4%; in the assay with OVCAR-3 ovarian, 47.4%. Further, the figures for the growth in the assay on HS 578T breast and with NCI/ADR-RES ovarian were 94.2% and 67.2%, respectively.

For the compound `CC1=NC(=S)NC(c2ccccc2)/C1=C1/CC(c2ccccc2O)NN1` (stereo not given), the growth with SK-MEL-2 melanoma was 108%; with EKVX NSCLC it was 95.7%; with SN12C renal it was 97.5%; in the assay on UO-31 renal, 73.1%; with TK-10 renal, 138%; in the assay with ACHN renal it was 101%. The growth is 84.8% in the assay with CAKI-1 renal; 93.8% in the assay on A498 renal; 99.1% in the assay with CCRF-CEM leukemia; 99.9% in the assay on MOLT-4 leukemia; 97.8% in the assay with SR leukemia; 97.7% with RPMI-8226 leukemia. Moreover, the growth in the assay with OVCAR-8 ovarian was 96.6%; in the assay with OVCAR-5 ovarian, 101%; with OVCAR-4 ovarian it was 101%; in the assay with SK-OV-3 ovarian, 98.2%; in the assay with IGROV1 ovarian it was 93.2%; in the assay on OVCAR-3 ovarian it was 109%. The growth in the assay with HS 578T breast was 108%; with NCI/ADR-RES ovarian, 104%.

As to `FC(F)(F)c1cc(N2CCCCC2)nc(NCCCNc2ccnc3cc(Cl)ccc23)n1`, the growth in the assay on SK-MEL-2 melanoma was 64.9%; in the assay on EKVX NSCLC it was 48.3%; in the assay with SN12C renal, 69.1%; in the assay with UO-31 renal, 46.8%; in the assay with TK-10 renal it was 63.6%; in the assay with ACHN renal it was 65.8%. The growth with CAKI-1 renal is 60.7%; in the assay on A498 renal, 47.8%; in the assay with CCRF-CEM leukemia it was 54%; with MOLT-4 leukemia, 40%; with SR leukemia it was -4.99% (active); in the assay with RPMI-8226 leukemia it was 39.9%. In addition, the growth is 66.2% with OVCAR-8 ovarian; 87.6% with OVCAR-5 ovarian; 43.4% in the assay on OVCAR-4 ovarian; 72.1% with SK-OV-3 ovarian; 60% in the assay on IGROV1 ovarian; 54.8% with OVCAR-3 ovarian. In addition, the growth is 74.7% in the assay on HS 578T breast and 44.9% in the assay on NCI/ADR-RES ovarian.

As to `CCNc1nc(-c2ccc(Cl)c(OC)c2)c(-c2ccnc(NCCNS(=O)(=O)c3ccc(Cl)cc3)n2)s1`, the growth was -30% (active) in the assay with SK-MEL-2 melanoma; 34.9% in the assay with EKVX NSCLC; 36.1% in the assay with SN12C renal; 40.8% with UO-31 renal; 22.5% with TK-10 renal; 33.7% with ACHN renal. The growth with CAKI-1 renal is 30.4%; in the assay with A498 renal, 18.6%; in the assay with CCRF-CEM leukemia it was 21.4%; in the assay on MOLT-4 leukemia, 11.2%; in the assay with SR leukemia it was 21.5%; in the assay on RPMI-8226 leukemia, 21.4%. In addition, the growth is 37.9% in the assay with OVCAR-8 ovarian; 40.7% with OVCAR-5 ovarian; 31.8% in the assay on OVCAR-4 ovarian; 1.58% (active) in the assay on SK-OV-3 ovarian; 39.3% with IGROV1 ovarian; -3.31% (active) in the assay with OVCAR-3 ovarian. Also, the growth is 24.1% with HS 578T breast and 33% in the assay with NCI/ADR-RES ovarian.

In the case of `COc1ccc(C(c2cc(OC)c(OC)c(OC)c2)n2cncn2)cc1O` (stereo not given), the growth is 55.9% with SK-MEL-2 melanoma; 39.8% in the assay on EKVX NSCLC; 39.3% with SN12C renal; 58% in the assay on UO-31 renal; 61.3% with TK-10 renal; 52.4% in the assay on ACHN renal. The growth in the assay on CAKI-1 renal is 40.4%; with A498 renal, 9.66% (active); in the assay on CCRF-CEM leukemia, 9.34% (active); in the assay on MOLT-4 leukemia, 16.7%; in the assay with SR leukemia, 7.03% (active); with RPMI-8226 leukemia it was 20.7%. In addition, the growth in the assay with OVCAR-8 ovarian is 13.4%; with OVCAR-5 ovarian, 73%; with OVCAR-4 ovarian it was 72.1%; in the assay on SK-OV-3 ovarian it was 20.3%; in the assay on IGROV1 ovarian it was 49.2%; in the assay with OVCAR-3 ovarian it was 1.74% (active). For the same compound, the growth is 31.3% in the assay with HS 578T breast and 1.8% (active) in the assay on NCI/ADR-RES ovarian.

For the compound `Cc1ccc(-c2nnc(SCc3nc(N)nc(Nc4ccccc4F)n3)n2-c2ccccc2)cc1`, the growth is 95.4% with SK-MEL-2 melanoma; 94.2% with EKVX NSCLC; 95.6% in the assay with SN12C renal; 70.4% in the assay on UO-31 renal; 100% in the assay on TK-10 renal; 92% in the assay on ACHN renal. In addition, the growth in the assay on CAKI-1 renal is 85.2%; in the assay with A498 renal, 55.3%; with CCRF-CEM leukemia it was 90.2%; in the assay with MOLT-4 leukemia, 70.2%; with SR leukemia it was 92.4%; in the assay with RPMI-8226 leukemia, 83.7%. Further, the growth is 88% in the assay with OVCAR-8 ovarian; 95.9% in the assay with OVCAR-5 ovarian; 86.7% with OVCAR-4 ovarian; 102% with SK-OV-3 ovarian; 81.4% in the assay with IGROV1 ovarian; 102% in the assay with OVCAR-3 ovarian. In addition, the growth with HS 578T breast is 87.1%; with NCI/ADR-RES ovarian, 98.2%.

For `Nc1ncc(-c2ccc3ncnc(N4CCc5ccc(Cl)cc54)c3c2)cn1`, the growth was -53.3% (active) in the assay on SK-MEL-2 melanoma; 2.36% (active) in the assay on EKVX NSCLC; 7.41% (active) in the assay with SN12C renal; -21.7% (active) with UO-31 renal; -30.3% (active) with TK-10 renal; 3.09% (active) in the assay with ACHN renal. Besides, the growth in the assay with CAKI-1 renal was 5.95% (active); in the assay with A498 renal, -55.2% (active); in the assay with CCRF-CEM leukemia, 4.45% (active); with MOLT-4 leukemia it was -39% (active); in the assay with SR leukemia, -10.6% (active); in the assay on RPMI-8226 leukemia, -35.6% (active). Moreover, the growth in the assay with OVCAR-8 ovarian was 4.28% (active); with OVCAR-5 ovarian, 7.02% (active); in the assay on OVCAR-4 ovarian it was 2.15% (active); in the assay with SK-OV-3 ovarian it was -22.2% (active); with IGROV1 ovarian it was -47.7% (active); in the assay on OVCAR-3 ovarian it was 3.17% (active). The growth with HS 578T breast is -24.5% (active); in the assay with NCI/ADR-RES ovarian, 3.68% (active).
